aGal spleen mod: alpha-galactosidase A (human) modulation; P06280; human spleen homogenate, 4MU-alpha-Gal fluorescence, 40 min; Potency, µM (highest dose often 80 µM), usual class: inhibitors; AID 2107; 240,000 tested, 0.008% active
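Spleen homogenate 1 ug + cpd (titration) + 4-MU-alpha-D-galactopyranoside 1 mM; 37C 40 min; 50 mM citrate/phosphate pH 5.0, 0.01% Tween-20; stop pH 10; fluorescence 365/440; AC50 via Hill.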
HPGD inh: inhibitors of human 15-hydroxyprostaglandin dehydrogenase (HPGD); purified HPGD, NADH fluorescence kinetic, PGE2 substrate; Potency, µM, most hits filed as inhibitors; 150,000 tested, 4.3% active; AID 894; active = well fitted inhibition curve with a large enough effect, not every such curve was filed as active; inconclusive = small, poorly fitted or top-dose-only effect, or another doubt; inactive = no such curve, though single readings can be large or run the other way
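20 nM HPGD preincubated 15 min at room temperature with compound in 50 mM Tris-HCl pH 8, 0.01% Tween 20. Started with 1 mM NAD+ and 30 uM prostaglandin E2; NADH fluorescence (360/450 nm) read 5 times over 30-s intervals, last minus first.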
12-hLO inh: inhibitors of human 12-lipoxygenase (ALOX12). purified 12-hLO, xylenol orange hydroperoxide absorbance. 150,000 tested, 0.12% active. Potency, µM (top dose mostly 57.1 µM), usual class: inhibitors; note: nearly all actives have a fitted effect of over 55% in size
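Purified human 12hLO (150 nM), preincubated 15 min with compound, then 40 uM arachidonic acid for 30 min, room temperature, Hepes pH 7.0 with 0.01% Triton X-100. Hydroperoxide detected by ferrous iron/xylenol orange; 573/405 nm absorbance ratio gives reaction progress.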
GLA inh pH 4.5: blocks human alpha-galactosidase A at pH 4.5. P06280. purified enzyme, 4-MU-alpha-Gal fluorescence, pH 4.5. activity change, negative = inhibition, % at 105 µM. 230,000 tested, under 10 active. AID 1467
ALDH1A1 block: inhibitors of human aldehyde dehydrogenase 1A1; P00352; Purified ALDH1A1, NADH fluorescence, propionaldehyde substrate; Potency, µM (titrated, usually from 75.3 µM), actives largely listed as inhibitors; 220,000 tested, 7.3% active; active = well fitted inhibition curve with a large enough effect, not every such curve was filed as active; inconclusive = small, poorly fitted or top-dose-only effect, or another doubt; inactive = no such curve, though single readings can be large or run the other way
Target sequence (P00352 whole entry, looked up): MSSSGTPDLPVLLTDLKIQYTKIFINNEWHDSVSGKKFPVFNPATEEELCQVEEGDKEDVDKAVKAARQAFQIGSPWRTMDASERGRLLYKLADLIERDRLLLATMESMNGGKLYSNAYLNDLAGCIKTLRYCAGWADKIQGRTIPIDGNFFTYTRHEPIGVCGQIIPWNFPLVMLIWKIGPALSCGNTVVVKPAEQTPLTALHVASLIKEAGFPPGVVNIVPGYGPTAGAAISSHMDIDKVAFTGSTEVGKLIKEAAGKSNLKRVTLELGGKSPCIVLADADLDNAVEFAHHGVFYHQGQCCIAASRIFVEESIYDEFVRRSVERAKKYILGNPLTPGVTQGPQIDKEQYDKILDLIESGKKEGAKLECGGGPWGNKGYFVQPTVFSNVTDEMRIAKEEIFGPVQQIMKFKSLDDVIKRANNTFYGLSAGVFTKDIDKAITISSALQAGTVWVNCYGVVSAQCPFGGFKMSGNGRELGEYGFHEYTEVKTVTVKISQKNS
PNC inhibitor: inhibitors of perinucleolar compartment assembly. activity change (PNC), negative = inhibition, % at 10 µM. AID 2417. PC3M PTB-GFP, PNC prevalence imaging, 16 h; active compounds read low. 140,000 tested, 3.1% active;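 active = readout at or below -70, meaning at least 70% loss of cells showing the perinucleolar compartment, a nuclear body marking cancer cells; inconclusive = readout between -30 and a set limit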
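PC3M cells stably expressing PTB-GFP, 750–1000 cells/well, treated 16 h at 37 °C with compound (23 nl of library stock), in duplicate. After paraformaldehyde fixation and Hoechst stain, imaged at 20x; PNC prevalence scored by image analysis.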
A number is an active result; . = inactive; ? = inconclusive; / = no result given; ! = not active in a repeat; [ ] = dose if it differs, or a comment. In the library only some 10% were active in any assay of this set; here they are far more common. Unless noted, calls come from the whole dose curve; as a rule, active = well fitted curve in the direction sought with a large enough effect; inconclusive = small, poorly fitted or top-dose-only effect, or another doubt; inactive = no such curve, though single readings can be large; an effect the other way counts as inactive or inconclusive.

SMILES	aGal spleen mod	HPGD inh	12-hLO inh	GLA inh pH 4.5	ALDH1A1 block	PNC inhibitor
c1nc[n]([Sn]([CH]2CCCCC2)([CH]2CCCCC2)[CH]2CCCCC2)n1	.	/	/	/	/	/
NC(=O)c1ncn(C2OC(CO)C(O)C2O)n1 (configuration not stated)	.	.	.	.	.	/
COC(=O)[C@]1(C)CC[C@@]2(C)CC[C@@]3(C)C4=CC=C5C(=CC(=O)C(O)=C5C)[C@@]4(C)CC[C@@]3(C)C2C1 (some centres not stated)	.	20µM	?	.	.	/
N#CC1(c2ccccc2)CCN(C2CC(=O)N(c3cccc(F)c3)C2=O)CC1 (configuration not stated)	.	/	/	.	?	/
Cc1ncc2n1-c1ccc(Cl)cc1C(c1ccccc1F)=NC2O (configuration not stated)	.	/	/	/	/	/
C=CCN1C(=O)/C(=C\c2ccc(N3CCOCC3)o2)C(=O)NC1=S	.	.	.	.	17.8µM	.
CCCCNC(=O)/C(C#N)=c1\s/c(=C\c2ccccc2OC(F)F)c(=O)n1CCCOC	.	.	.	.	?	.
CCCCCCCCc1[se]c2ccccc2c1[Se]c1ccccc1	.	.	.[0.00818 µM]	.	.	/
COc1ccc(C(=O)CN2CCOCC2)cc1F	.	.	.	.	14.1µM	.
CN1C(=O)C(=Cc2ccccc2Oc2ccc(Cl)cc2)C(=O)N(C)C1=O	.	25.1µM	.	.	?	.
O=C(O)C[C@H]1OCC=C2CN3CC[C@]45c6ccccc6N[C@@H]4[C@H]1[C@H]2C[C@H]35	/	.	.[11.4 µM]	/	.[13.5 µM]	/
COC(=O)c1c(C)n(Cc2ccco2)c2ccc(O)cc12	.	.	.	.	20µM	.
COc1ccc(P2(=O)Nc3ccccc3N2)cc1	.	25µM	.	.	.	.
CCCC/C(=N\O)c1c[nH]c2ccccc12	.	.	.	.	.	-80.9
CCOC(=O)c1ccc(N2C(=O)CC(N3CCC(O)(c4ccc(Cl)cc4)CC3)C2=O)cc1 (configuration not stated)	.	.	.	.	7.9µM	.
CC[C@H]1CN2CCc3cc(OC)c(OC)cc3[C@H]2C[C@@H]1C[C@H]1NCCc2c1[nH]c1ccc(O)cc21	/	.	.[11.4 µM]	/	.[13.5 µM]	/
O=C(O)c1ccccc1C(=O)O	.	.	.	/	28.2µM	/
CCCN(CCC)C1Cc2cc(OC)c(OC)cc2C1	.	.	.	.	22.4µM!	/
Nc1c(C(=O)Nc2ccc([As](=O)(O)O)cc2)cnc2nnnn12	/	.	.[11.4 µM]	/	.[13.5 µM]	/
Nc1nc(SCCC(F)=C(F)F)n[nH]1	.	/	/	.	.	/
COc1cc(N2CCOCC2)ccc1C=C1C(=O)NC(=O)NC1=O	.	31.6µM	.	.	12.6µM	?
C=C(C)CSc1nc2ncc(Cl)cc2[nH]1	.	12.6µM	.	.	.	.
COc1ccc(CCNCc2ccncc2)cc1	.	.	.	.	22µM	.
NC1CCCC[C@@H]1N (some centres not stated)	.	/	/	/	/	/
Cn1c(O)c(/C=N/Nc2ccccc2)c(=O)n(C)c1=O	.	/	/	.	10µM	/
SMILES	aGal spleen mod	HPGD inh	12-hLO inh	GLA inh pH 4.5	ALDH1A1 block	PNC inhibitor
COC(=O)c1c(C)ccc2c(O)c3c(cc12)C(=O)c1c2c(cc(O)c1C3=O)[C@@]1(C)O[C@@](C)(O2)[C@@H](O)[C@H](N(C)C)[C@H]1O	/	?	.[11.4 µM]	/	?	/
O=c1c2ccccc2nc(-c2ccccc2)n1-c1ccccc1	.	/	/	.	/	/
O=C(O)CNC(=O)[C@@H](CS)Cc1ccccc1	.	7.9µM	.	.	?	/
Cc1nn(CCC#N)c2c1P(=S)(N1CCCC1)OC(c1ccc(F)cc1)=N2 (configuration not stated)	.	20µM	.	.	7.08µM	.
COC(=O)C12CC3=CCC4C(=O)N(c5ccccc5)C(=O)C4C3Cc3ccccc3[C@@H]1CNC2=O (some centres not stated)	.	.	/	.	.	/
O=C(c1cc([N+](=O)[O-])ccc1N1CCNCC1)N1CCOCC1	.	.	.	.	?	.
O=C(c1sc2ccccc2c1Cl)N1CCC2(CC1)OCCO2	.	14µM	.	.	10µM	.
O=c1[nH]c(O)c(N=Nc2cc([N+](=O)[O-])ccc2O)c(=O)[nH]1	.	/	/	.	20µM	/
c1csc(-c2nnc(Cc3cccc4ccccc34)o2)c1	.	17.8µM	.	.	.	.
CCOC(=O)c1c(C)n(Cc2ccco2)c2ccc(OC)cc12	.	.	.	.	.	.
C=C(c1ccccc1)P(=O)(O)O	.	.	.	.	.	-113
COc1ccc(-c2cc(C(F)(F)F)n3nc(C(=O)N4CCC5(CC4)OCCO5)cc3n2)cc1OC	.	13µM	.	.	10µM	.
O=[N+]([O-])CCO	.	.	.	/	17.8µM	/
[O-][Cl+2]([O-])O	.	.	.	/	?	/
CCCn1cc(C(=O)O)cn1	.	/	/	.	.	/
N#Cc1c(Oc2cccc(OS(=O)(=O)CCCC(F)(F)F)c2)cccc1C(F)(F)F	.	/	/	/	/	/
COc1ccc2c(c1O)-c1cccc3c1[C@H](C2)N(C)CC3	/	/	.	/	/	/
Oc1ccc2c3c1O[C@H]1c4oc5ccccc5c4C[C@]4(O)[C@H](C2)N(CC2CC2)CC[C@@]314	.	.	.	.	.	/
CNC(=O)O/N=C/C(C)(C)S(C)=O (configuration not stated)	.	.	.	/	28.2µM	/
C=CCN1CCc2cccc3c2C1Cc1ccc(O)c(O)c1-3 (configuration not stated)	.	?	/	.	?	/
CC(=O)N1CCN(c2ccc(OC[C@@H]3CO[C@@](Cn4ccnc4)(c4ccc(Cl)cc4Cl)O3)cc2)CC1	.	.	.	.	.	/
COc1ccccc1/C=C1/C(=N/O)C2CCN1CC2	.	.	.	.	15.8µM	.
Cc1ccc2c(c1)CC1(CN2C)C(=O)NC(=O)N(CCC2=CCCCC2)C1=O (configuration not stated)	.	/	.	.	3.5µM	.
COc1cc([C@@H](O)CN)ccc1O	/	/	.	/	/	/
CSc1ccc(CNC2CN3CCC2CC3)cc1 (configuration not stated)	.	.	.	.	.	-106
SMILES	aGal spleen mod	HPGD inh	12-hLO inh	GLA inh pH 4.5	ALDH1A1 block	PNC inhibitor
CCOC(=O)N(C)C(=O)CSP(=S)(OCC)OCC	.	/	/	/	/	/
CCOC(=O)c1c(/N=C/c2c(O)n(-c3ccccc3F)c(=S)[nH]c2=O)sc2c1CCCC2	.	22µM	.	.	1.3µM	?
c1ccc2c(c1)Sc1ccccc1N2C[C@H]1CN2CCC1CC2	/	.	.[11.4 µM]	/	.[13.5 µM]	/
O=C(O)C(C(=O)O)P(=S)(S)c1ccccc1 (configuration not stated)	/	.	.[11.4 µM]	/	.[13.5 µM]	/
C=C(C)C1CCC(C)=CC1c1c(OC)cc(C)cc1OC (configuration not stated)	.	/	/	/	/	/
CC[C@H]1C2CC3[C@@H]4N(C)c5ccccc5[C@]45C[C@@H](C2[C@H]5O)N3[C@@H]1O (some centres not stated)	.	.	.	.	.	/
COc1cc(/C=C2\C(=O)NC(=O)N(c3ccccc3)C2=O)c([N+](=O)[O-])cc1OC	.	/	/	.	?	/

Screening data: PubChem BioAssay, National Center for Advancing Translational Sciences (NCATS)
